This is a sample that favours compounds with a hit; in the whole collection about 3.2% have one here.
GBA mod: modulators of human glucocerebrosidase. Potency, µM. purified enzyme, resorufin glucoside fluorescence (screen aimed at inhibitors), 20 min. 48,000 compounds, 1.1% hits. AID 360; in the data active means potency below about 15 µM; inconclusive means mostly about 16 µM to 33 µM;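 further: the screen sought inhibitors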
Target sequence (P04062 whole entry, looked up): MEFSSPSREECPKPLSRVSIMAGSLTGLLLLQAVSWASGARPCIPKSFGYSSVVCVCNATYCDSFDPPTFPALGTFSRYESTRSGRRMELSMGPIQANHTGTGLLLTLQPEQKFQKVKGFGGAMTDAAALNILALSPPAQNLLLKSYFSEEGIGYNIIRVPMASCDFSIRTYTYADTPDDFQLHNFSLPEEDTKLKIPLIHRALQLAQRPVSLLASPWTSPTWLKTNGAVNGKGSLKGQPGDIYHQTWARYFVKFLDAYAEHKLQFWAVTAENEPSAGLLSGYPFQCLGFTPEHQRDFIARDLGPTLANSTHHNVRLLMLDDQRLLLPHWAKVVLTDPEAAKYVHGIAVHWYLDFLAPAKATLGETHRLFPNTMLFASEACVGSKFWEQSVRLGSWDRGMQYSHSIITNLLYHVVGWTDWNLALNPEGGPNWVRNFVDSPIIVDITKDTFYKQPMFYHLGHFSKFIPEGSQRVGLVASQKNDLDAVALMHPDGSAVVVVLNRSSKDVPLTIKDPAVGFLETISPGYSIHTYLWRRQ
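Compounds titrated against 0.2 nM normal enzyme, 30 uM resorufin beta-D-glucopyranoside substrate, citrate/phosphate buffer with taurocholate and tween-20, pH 5.9. Reaction ran 20 min at room temperature; fluorescence (Ex 548/Em 600) gave AC50.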
PK Bst: pyruvate kinase (B. stearothermophilus) modulation; purified pyruvate kinase, luminescence ATP production; ribose 5-phosphate activator present at AC10; Potency, µM; 51,000 compounds, 1.2% hits; AID 361; in the data active means potency below about 11 µM; inconclusive means mostly about 12 µM to 25 µM;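 the screen sought inhibitors and activators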;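 further: scaled between full activation by ribose 5 phosphate and full inhibition by luteolin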
Luciferase inh: blocks Photinus pyralis firefly luciferase activity | P08659 | purified firefly luciferase, luminescence, 8 min | Potency, µM (highest dose often 57.1 µM), inactives show at the top dose activity change, negative = inhibition, hits mostly inhibitors | 72,000 compounds, 2.2% hits; active means well fitted inhibition curve with a large enough effect; inconclusive means small, poorly fitted or top-dose-only effect; further: on the % scale 0 is the no-effect control and ±100 the full control effect; nearly all actives have a fitted effect of over 40% in size
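Firefly luciferase (PKLight detection mix) with 10 uM ATP in pH 7.2 imidazole buffer (KCl, MgCl2, Tween 20, BSA). Compounds tested across a concentration series (qHTS). Luminescence read after 8 min at ambient temperature.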
* = called active by the depositor; i = inactive; ? = inconclusive; · = not tested or not shown; [ ] = another dose, or the depositor's remark. Potency means the concentration at half of the fitted maximal effect.

SMILES	GBA mod	PK Bst	Luciferase inh
Cc1nn2cc(-c3ccc(Cl)cc3)nc2s1	>76.9	?	3.16µM*
CCOc1cccc2cc(-c3csc(NC(=O)CCC(=O)N4CCN(C)CC4)n3)c(=O)oc12	12.4*	·	1.0%
CCCCC(=O)Nc1ccc(F)c(Cl)c1	·	>57	-1.7%
COC(=O)N1CCC2(CC1)CCN(c1ccncc1)CC2	·	·	1.3%[11.4 µM]
O=C(NC1=NCCS1)c1cc2ccccc2o1	·	·	5.01µM*
COc1cccc(Cn2c(=O)c(-c3ccc(F)cc3)nc3cnc(N(C)C)nc32)c1	·	·	0.9%[11.4 µM]
Nc1nc(CN2CCc3ccccc3C2)nc(Nc2ccccc2)n1	?	>57	0.4%
COc1ccc2[nH]cc(CCNc3nc(-c4cccc(C#N)c4)nc4ccccc34)c2c1	·	·	-8.5%[2.29 µM]
O=c1c(-c2ccc(F)cc2)nc2cnc(Oc3ccccc3)nc2n1C[C@H]1CCCO1	·	·	-1.8%[11.4 µM]
NC(=O)c1cc(-c2ccccc2)nc(N2CCCCCC2)n1	>76.9	>57	0.2%
COc1cccc(Cn2c(=O)c(-c3cccs3)nc3cnc(OCc4ccccc4)nc32)c1	·	·	0.1%[11.4 µM]
O=C(O)CCc1nn2cc(-c3ccccc3)nc2[nH]c1=O	·	>25.6	-1.2%[25.5 µM]
CC(C)(Oc1ccc([C@@H]2CC2(Cl)Cl)cc1)C(=O)O	·	·	1.1%[25.5 µM]
O=C(Nc1cccc(-c2cn3cccnc3n2)c1)c1ccc2c(c1)OCO2	·	·	15.8µM*
Cc1ccccc1-c1nc(Nc2ccncc2)c2ccccc2n1	·	·	0.6%[2.29 µM]
Cc1ccc(-c2nc(C#N)c(NCc3ccco3)o2)cc1	>76.9	>57	-12.3%
CCOC(=O)N/C(N)=N/c1nc2ccccc2s1	·	·	12.6µM*
O=S(=O)(c1ccccc1)c1nc(-c2ccco2)oc1N1CCCCCC1	>76.9	>57	-1.2%
CC1=CC(=O)C2=C(C)CC[C@@H]3[C@H](OC(=O)[C@H]3C)[C@H]12	·	·	2.8%[11.4 µM]
Cc1ccc(C(=O)Oc2ccc3c(c2)ncn3C)cc1	>76.9	?	15.8µM*
Cc1ccc(S(=O)(=O)NCCCOC(=O)Nc2ccncc2)cc1	8.86*	>57	-0.1%
COCCNc1ncnc2c1cnn2Cc1ccc(Cl)cc1	>76.9	>57	0.4%
CCC(=O)Nc1ccc2c(c1)nc1n2CCSC1	>76.9	>57	-6.6%
CN1CCCC2(CCN(C(=O)c3cccc(F)c3)CC2)C1	·	·	0.7%[11.4 µM]
CCOC(=O)c1c(C)nc2ccccn12	>76.9	>11.4	0.1%
SMILES	GBA mod	PK Bst	Luciferase inh
O=c1/c(=C\c2ccc3c(c2)OCO3)sc2n1CCCN=2	·	?	12.6µM*
Cc1ccc(Nc2nc(N)nc(CN3CCN(c4ccccc4F)CC3)n2)cc1	1.4*	>57	1.7%
CN1CCN(c2ncc3nc(-c4ccccc4)c(=O)n(CCc4ccccc4)c3n2)CC1	·	·	0.2%[11.4 µM]
Nc1nncn1C(=O)c1cccs1	>76.9	2.47*	3.0%
O=c1[nH]c(N2CCc3ccccc3C2)nc2c1CCCC2	4.56*	>57	-1.0%
COc1ccc(-c2noc(CCC(=O)Nc3cc(Cl)c(OC)cc3OC)n2)cc1	·	>57	15.8µM*
COC(=O)c1[nH]c2c(c1C)C(=O)CCC2	>76.9	>57	-1.4%
C[N+](C)(C)CCN(Cc1cccs1)c1ccccn1	·	·	4.3%[11.4 µM]
COCCn1c(C)cc(C(=O)COC(=O)c2cc3c(s2)CCC3)c1C	>76.9	>57	-5.0%
O=c1c(-c2ccc(F)c(F)c2)nc2cncnc2n1Cc1ccc(F)cc1	·	·	0.8%[11.4 µM]
COc1ccc(OC)c2[nH]c(=O)c(CCNS(=O)(=O)c3ccc(Cl)cc3)cc12	>76.9	4.35*	-1.5%
O=C(c1ccccc1)n1c(=S)nc2ccccn21	·	2.25*	1.26µM*
Cc1cccc(/C=C\c2ccccc2)n1	·	·	7.94µM*
COc1ccc(S(=O)(=O)N2CCn3c2nc2ccccc23)cc1	>76.9	>57	0.4%
COc1ccc(N(C)S(=O)(=O)c2ccc3c(c2)CCC(=O)N3)cc1	>76.9	>57	4.5%
CCCCCC(=O)O[C@H](CC(=O)O)C[N+](C)(C)C	·	·	-0.3%
Cc1nc2ccccn2c1-c1nnco1	>76.9	>57	-2.8%
CC1(c2ccc3noc(-c4ccc(Cl)cc4)c3c2)OCCO1	>76.9	?	-1.8%
COc1ccc(N(CC(=O)NC2CCCC2)C(=O)Cn2nnc(-c3ccc(F)cc3)n2)cc1OC	8.56*	>57	-0.8%
COc1ccc(Br)cc1CNc1ccc(O)cc1	i	>57	-3.1%
CCN(CC(=O)Nc1ccc2c(c1)OCCO2)CC(=O)Nc1cc(C)on1	>76.9	>57	1.3%
CN(C)Cc1ccccc1-c1nc(NCc2ccccc2)c2ccccc2n1	·	·	0.4%[2.29 µM]
FC(F)(F)c1cc(CO[C@@H]2CCCN[C@H]2c2ccccc2)cc(C(F)(F)F)c1	·	·	-1.2%
O=C(c1cc(-c2ccccc2)nc2ccccc12)N1CCOCC1	·	·	-7.5%
N#Cc1cc2c(nc1SCC(=O)N1CCCCC1)CCCC2	·	·	-0.3%
SMILES	GBA mod	PK Bst	Luciferase inh
CCCCNc1ncnc2c1cnn2-c1ccc(C)cc1C	·	·	-4.9%
O=C(COC(=O)c1ccc[nH]c1=O)c1ccc(Cl)s1	>76.9	>57	-17.4%
CC/C=C\C[C@H]1C(=O)CC[C@@H]1CC(=O)O	·	·	0.6%[11.4 µM]
Cc1ccc2c(CC(=O)N3CCc4ccccc43)coc2c1	>76.9	>57	20µM*
CC1=C(C(=O)Nc2ccccc2)C(c2ccco2)C(C#N)=C(SCC(=O)Nc2cccc(C)c2C)N1 (stereo not given)	8.55*	>57	-2.1%
CCN1CCN(c2cc(C)c3cc(NC(=O)c4ccc5c(c4)OCO5)ccc3n2)CC1	·	·	-28.2%
O=C(CCC(=O)N1CCc2ccccc21)N1CCc2ccccc21	>76.9	>57	0.2%
CC(C)[C@@H]1O[C@H](/C=C\c2ccccc2)OCC1(C)C	·	·	0.2%[11.4 µM]
Cc1nc2ccccc2n1-c1nc(-c2ccco2)cc(C(F)(F)F)n1	>76.9	>57	1.4%
COc1cc(NC(=O)c2cc3sccc3n2C)cc(OC)c1	·	4.03*	12.6µM*
C=CC[C@@H]1C=C[C@H](O/N=C(\C)CCN2CCCc3nc(C)c(C)cc32)[C@H](CO)O1	·	·	-1.4%[11.4 µM]
NC(=O)CSc1nc(N)c2c3c(sc2n1)CCCCC3	·	10.8*	12.6µM*
O[C@@H]1CC[C@H]2Cc3ccccc3N=C21	·	·	1.6%[11.4 µM]
CCc1nnc(NC(=O)Cn2nnc(-c3ccccc3F)n2)s1	4.46*	>57	1.7%
CS(=O)(=O)N1CCC[C@@]2(CCN(Cc3nccs3)C2)C1	·	·	1.0%[11.4 µM]
COc1cc2c(cc1OC)-c1cc(=Nc3c(C)cc(C)cc3C)n(C)c(=O)n1CC2	·	·	-2.0%
Cc1noc(C)c1C(=O)N1CCC2(CCN(C(=O)Nc3ccccc3)CC2)CC1	·	·	1.7%[11.4 µM]
Cc1ccc(-c2nc(-c3ccccc3)no2)c(Cl)c1	·	·	0.251µM*
O=C(O)/C=C\[C@H](O)c1ccc(Cl)cc1	·	·	1.1%
COc1ccccc1-c1cc(Nc2ccn[nH]2)ncn1	·	·	-14.3%[2.29 µM]
Cc1noc(C)c1-c1ccc2ncnc(Nc3ccc(F)cc3)c2c1	·	·	1.3%[2.29 µM]
CNC(=O)[C@@H]1O[C@@H](n2cnc3c(N)ncnc32)[C@@H](O)[C@H]1O	·	·	-0.2%
CCOc1ccc2c(O)csc2c1	>76.9	·	4.0%
CC(=O)c1sc(NC(=O)c2ccccc2F)nc1C	·	·	15.8µM*
Cn1c(=O)c(=O)n(C)c2cc(S(=O)(=O)Nc3ccc4c(c3)OCCO4)ccc21	>76.9	>57	-8.3%
Oc1cccc(Nc2nc(NCC3CCCO3)c3ccccc3n2)c1 (stereo not given)	7.62*	·	-13.7%
O=C(O)c1ccc2[nH]c3c(c2c1)CSCC3	>76.9	>57	5.1%

Screening results: PubChem BioAssay, National Center for Advancing Translational Sciences (NCATS)
